Most compounds without a hit are left out; they make up all but 1.2% or so of the library.
TcdB GH inh: TcdB glycohydrolase inhibition; P18177; TcdB glycohydrolase enzymatic assay, plate reader; inhibition, % at 9.99 µM; 350,000 tested, 0.24% active; AID 652162; in the data active means inhibition above about 10%
Target sequence (P18177 whole entry, looked up): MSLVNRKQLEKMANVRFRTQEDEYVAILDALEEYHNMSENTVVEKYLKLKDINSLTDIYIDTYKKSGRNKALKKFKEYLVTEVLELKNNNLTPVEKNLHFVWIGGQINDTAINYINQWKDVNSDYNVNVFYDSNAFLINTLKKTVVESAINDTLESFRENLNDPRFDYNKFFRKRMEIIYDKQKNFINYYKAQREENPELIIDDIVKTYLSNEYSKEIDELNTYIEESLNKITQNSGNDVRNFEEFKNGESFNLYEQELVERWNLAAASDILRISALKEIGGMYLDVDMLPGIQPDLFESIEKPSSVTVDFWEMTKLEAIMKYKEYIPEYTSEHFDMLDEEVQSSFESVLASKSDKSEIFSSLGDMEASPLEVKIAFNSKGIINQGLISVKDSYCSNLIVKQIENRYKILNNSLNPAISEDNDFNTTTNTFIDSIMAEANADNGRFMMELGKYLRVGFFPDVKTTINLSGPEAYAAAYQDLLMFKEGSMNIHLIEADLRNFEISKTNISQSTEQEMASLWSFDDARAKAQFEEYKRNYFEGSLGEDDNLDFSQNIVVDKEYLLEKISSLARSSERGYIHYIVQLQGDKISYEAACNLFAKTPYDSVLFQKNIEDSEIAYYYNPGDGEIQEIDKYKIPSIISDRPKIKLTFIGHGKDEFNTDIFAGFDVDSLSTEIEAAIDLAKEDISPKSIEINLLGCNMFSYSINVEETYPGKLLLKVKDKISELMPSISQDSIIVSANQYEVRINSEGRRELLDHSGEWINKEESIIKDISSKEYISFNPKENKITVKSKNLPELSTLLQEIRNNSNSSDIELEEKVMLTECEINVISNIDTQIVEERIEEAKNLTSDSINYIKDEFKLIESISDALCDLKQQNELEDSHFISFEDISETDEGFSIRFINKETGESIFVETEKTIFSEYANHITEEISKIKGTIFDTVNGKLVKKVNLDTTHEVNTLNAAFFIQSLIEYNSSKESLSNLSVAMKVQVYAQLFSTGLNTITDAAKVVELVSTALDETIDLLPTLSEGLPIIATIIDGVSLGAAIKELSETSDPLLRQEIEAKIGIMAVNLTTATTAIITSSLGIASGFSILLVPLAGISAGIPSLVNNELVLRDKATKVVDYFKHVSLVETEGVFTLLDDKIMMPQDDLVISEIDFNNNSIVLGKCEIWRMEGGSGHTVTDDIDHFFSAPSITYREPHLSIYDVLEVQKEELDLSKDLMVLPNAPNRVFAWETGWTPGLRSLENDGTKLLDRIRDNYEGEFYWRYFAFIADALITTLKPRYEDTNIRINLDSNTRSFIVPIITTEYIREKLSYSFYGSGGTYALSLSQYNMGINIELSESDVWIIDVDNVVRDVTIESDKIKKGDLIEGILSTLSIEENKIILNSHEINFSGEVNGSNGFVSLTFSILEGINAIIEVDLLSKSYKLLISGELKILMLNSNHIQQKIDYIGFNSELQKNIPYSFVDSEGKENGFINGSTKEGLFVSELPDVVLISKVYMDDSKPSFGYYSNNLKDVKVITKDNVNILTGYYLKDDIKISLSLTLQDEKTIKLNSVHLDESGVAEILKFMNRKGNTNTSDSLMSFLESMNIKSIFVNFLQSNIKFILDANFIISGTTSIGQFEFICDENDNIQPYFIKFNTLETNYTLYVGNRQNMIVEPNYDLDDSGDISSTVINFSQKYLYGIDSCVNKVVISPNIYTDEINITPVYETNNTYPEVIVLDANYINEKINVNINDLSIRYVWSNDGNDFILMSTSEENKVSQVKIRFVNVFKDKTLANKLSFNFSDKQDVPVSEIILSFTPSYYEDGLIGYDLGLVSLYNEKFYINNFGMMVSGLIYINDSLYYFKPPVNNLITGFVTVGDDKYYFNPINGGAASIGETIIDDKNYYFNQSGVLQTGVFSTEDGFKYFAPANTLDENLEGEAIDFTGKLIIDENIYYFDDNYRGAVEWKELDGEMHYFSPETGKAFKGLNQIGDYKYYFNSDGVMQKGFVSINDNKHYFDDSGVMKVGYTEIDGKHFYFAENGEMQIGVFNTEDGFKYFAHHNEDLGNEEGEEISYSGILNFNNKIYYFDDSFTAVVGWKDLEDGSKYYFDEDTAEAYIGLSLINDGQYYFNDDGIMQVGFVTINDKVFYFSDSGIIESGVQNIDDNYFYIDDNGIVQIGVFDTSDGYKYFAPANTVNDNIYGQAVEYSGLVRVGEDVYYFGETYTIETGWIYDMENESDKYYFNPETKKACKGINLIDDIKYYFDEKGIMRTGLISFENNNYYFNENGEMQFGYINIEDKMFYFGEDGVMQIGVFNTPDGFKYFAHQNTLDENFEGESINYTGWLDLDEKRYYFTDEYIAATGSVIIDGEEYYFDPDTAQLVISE
PrP UTR inh: suppresses PrP 5' UTR mRNA reporter expression; 340,000 tested, 0.35% active; AID 488862; cell-based PrP 5' UTR mRNA reporter, plate reader; inhibition, % (test concentration not listed); in the data active means inhibition above about 52%; further: 0 = median of the neutral control wells
PfHsp40 rescue: restores yeast growth despite PfHsp40 toxicity; AID 504582; growth rescue, % at 12.5 µM; 340,000 tested, 0.68% active; S. cerevisiae expressing PfHsp40, growth rescue, ATP luminescence; in the data active means growth rescue above about 28%, passing the limit was not always enough;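 further: yeast W303a lacking pdr1 and pdr3 grown in galactose medium; growth measured after three days at 30 °C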
RN4220 kill: S. aureus RN4220 growth inhibition | 330,000 tested, 0.33% active | inhibition, % (test concentration not listed) | OD600, 16 h; in the data active means inhibition above about 85%;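 further: plate controls were untreated cells for no effect and reference antibiotic for full effect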
Sa ugtP lethal: compounds lethal to S. aureus RN4220 ugtP deletion mutant. 330,000 tested, 0.54% active. growth inhibition, % (concentration not given with the values). OD600 growth, 16 h; in the data active means growth inhibition above about 68%;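 further: plate controls were untreated wells for no effect and antibiotic for full effect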
* marks the source's active call; other numbers are inactive results; nt = no result shown.

SMILES | TcdB GH inh | PrP UTR inh | PfHsp40 rescue | RN4220 kill | Sa ugtP lethal
O=C(CC(=O)c1ccccc1)CS(=O)(=O)c1ccccc1 | 2 | -10 | 60* | 5 | -3
COCCNC(=O)C[C@@H]1C[C@@H]2c3cc(NC(=O)Nc4ccc(C(F)(F)F)cc4)ccc3O[C@@H]2[C@H](CO)O1 | -1 | nt | nt | nt | nt
CN=c1scc(-c2cccs2)n1/N=C/c1ccc(O)c(O)c1O | -9 | -35 | -2 | nt | nt
Cc1ccccc1Nc1ccc2nonc2c1[N+](=O)[O-] | 0 | -27 | -2 | 8 | 10
CN1c2ccsc2C(=NNc2ccccc2)CS1(=O)=O | nt | nt | nt | 83 | 96*
O=C(NCCCO)c1cc2ccccc2[nH]1 | 2 | -31 | 1 | 4 | -2
COCCNC(=S)N/N=C(\C)CCc1ccc2c(c1)OCO2 | 0 | -13 | 35* | nt | nt
COc1cccc(C(=O)CC(=O)C(=O)Nc2ccc(C)cc2Cl)c1 | 1 | -29 | 1 | 77 | 87*
Cc1ccccc1C(=O)NN=Cc1ccc([N+](=O)[O-])s1 | nt | nt | nt | 31 | 38
CCCNC(=O)c1ccc2c(=O)c(O)c(-c3ccc(Cl)c([N+](=O)[O-])c3)[nH]c2c1 | 1 | -4 | 210* | nt | nt
OC(CNCc1ccccc1)c1ccccc1 (stereo not drawn) | 0 | -15 | 0 | 4 | 14
O=C(c1ccncc1)N1C[C@@H]2[C@H](c3ccccc31)[C@@H](CO)N2Cc1ccc(F)cc1 | 0 | nt | nt | nt | nt
O=[N+]([O-])c1cc(-c2ccc(C=Nn3cnnc3)o2)cc([N+](=O)[O-])c1 | nt | nt | nt | 6 | 9
O=C(NOC(=O)c1ccccc1)c1ccccc1 | 1 | -11 | 239* | 2 | 9
Cc1ccc(C(=O)Nc2ccc(Cl)cc2C(=O)c2ccccc2)cc1 | nt | 6 | 1 | -4 | 92*
COc1ccc(C=N/N=C2/NC(=O)C(CC(=O)NC(C)C)S2)cc1 (stereo not drawn) | nt | nt | nt | 4 | 3
N#Cc1cccc(-c2ccc([C@@H]3[C@H](CO)N4CCCCN(S(=O)(=O)c5ccccc5)C[C@@H]34)cc2)c1 | 1 | nt | nt | nt | nt
COc1ccc(-c2sc3ccccc3c2/C=C/c2ccncc2)cc1 | -2 | -4 | 75* | nt | nt
Oc1ccc(CCc2ccccn2)cc1 | 14* | nt | nt | nt | nt
COc1ccc(-c2ccc3c(c2)[C@@H]2[C@@H](CCN2C(=O)C2CC2)[C@H](CO)N3C)cc1 | 13* | nt | nt | nt | nt
COc1ccc(C2CC(c3ccc(Cl)cc3)=NN2c2ccc(S(N)(=O)=O)cc2)cc1 (stereo not drawn) | 2 | -23 | 0 | 94* | 40
CNC(=O)C[C@@H]1CC[C@@H]2[C@H](COC[C@H](O)CN2C(=O)c2ccccn2)O1 | 1 | nt | nt | nt | nt
CCOC(=O)c1c(NC(=O)/C=C\C(=O)O)sc(C)c1-c1ccccc1 | -2 | -15 | 95* | nt | nt
C=CCOc1cccc(CNc2ccc3[nH]c(=O)[nH]c3c2)c1 | 24* | -1 | 0 | nt | nt
Cc1c(-n2c(O)c(C3=c4ccccc4=NC3=O)sc2=S)c(=O)n(-c2ccccc2)n1C | 18* | 5 | 0 | 3 | 0
SMILES | TcdB GH inh | PrP UTR inh | PfHsp40 rescue | RN4220 kill | Sa ugtP lethal
Nc1nc(NC(=O)c2ccccc2)nn1-c1ccccc1 | 1 | -38 | -1 | 6 | 6
CC1OC(n2cc(F)c(=O)[nH]c2=O)C(O)C1O (stereo not drawn) | nt | nt | nt | 76 | 97*
C[C@H](O)C#Cc1cnc2c(c1)C(=O)N([C@@H](C)CO)C[C@H](C)[C@H](CN(C)C(=O)c1ccccc1F)O2 | -1 | nt | nt | nt | nt
Cc1cc(/C=C(\C#N)C(=O)N2CCCCC2)cc(C)c1O | 12* | -25 | 0 | 4 | -2
O=C1c2ccccc2C2=Nc3ccccc3SC(c3cccc(F)c3)C12 (stereo not drawn) | nt | -15 | 281* | -6 | -2
C#CCOC1CC(n2cnc3c(NC(=O)c4ccccc4)ncnc32)OC1CO (stereo not drawn) | nt | nt | nt | 8 | 3
O=c1sc(/C=N/Nc2ccccc2)c(Cl)n1Cc1ccccc1 | 1 | -56 | 1 | nt | nt
O=C1N=c2ccccc2=C1c1sc(=S)n(-c2ccc(O)cc2)c1O | 2 | -12 | -1 | 8 | -4
CCSc1nc(-c2ccccc2)nc2c1CCCC2 | 0 | -59 | -2 | 4 | 88*
COCc1ccc(O)c2ncccc12 | nt | -5 | 1 | 98* | 98*
O=C(/C=C/c1ccc(F)cc1)c1cc(Br)ccc1O | 1 | -12 | 13 | -1 | 2
O=S(=O)(Oc1ccccc1/C=N/n1cnnc1)c1ccccc1 | 20* | -23 | 1 | nt | nt
CN(C)c1ccc(/C=C/c2nc3ccccc3s2)cc1 | nt | 31 | 2 | 2 | -5
O=C(O)Cn1cc2c(n1)CCCCC2 | nt | -6 | 30* | 5 | 2
CN(C)c1ccc(Cl)c(NC(N)=S)c1 | 27* | nt | nt | nt | nt
CCC[C@@H](CN1CCC[C@H]1CN1C(N)=NC[C@H]1CC(C)C)N1C[C@@H](Cc2ccccc2)N(CCc2ccc(Cl)c(Cl)c2)C1=N | 1 | 1 | 1 | 100* | 100*
CC1CCCN(Cc2c(C(=O)N3CCc4ccccc4C3)nc3ccc(Cl)cn23)C1 (stereo not drawn) | 1 | -8 | 55* | 3 | 8
COc1ccc(OCC(=O)N2CCC(Cc3ccccc3)CC2)cc1 | 1 | -6 | 0 | 2 | 3
O=C(O)C(=O)/C(=C\c1ccc(Cl)cc1)c1ccc2ccccc2n1 | 1 | -40 | -1 | 4 | -5
O=C(N/N=C/c1ccc[nH]1)c1ccccc1O | -4 | -21 | 76* | nt | nt
O=c1cc(CSc2ccc(Cl)cc2)nc(-c2ccccn2)[nH]1 | 0 | 21 | 325* | nt | nt
C=C(C)COc1ccc(-c2[nH]ncc2-c2ccccc2OC)c(O)c1 | nt | -18 | 0 | -15 | 23
COc1ccc2sc(-c3ccccc3OC)c(-c3ccc(OCCN(C)C)cc3)c2c1 | 3 | -15 | -1 | 2 | 88*

Screening data deposited in PubChem BioAssay by several laboratories.
